Compound activity (PubChem)
ANO1 block: inhibitors of mouse TMEM16A calcium-activated chloride channel; Q8BHY3; HEK293 TMEM16A/YFP iodide influx fluorescence, ionomycin; normalized B-score (activity score, 25-100; higher = stronger inhibition) at 10 µM; hit rate 1.2% among 310,000;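 active means ratio plate-corrected score three or more library SD toward inhibition, starting fluorescence score within five deviations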;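 further: score derived from kinetic fluorescence span divided by baseline fluorescence per well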
NTR1 agonist: agonists of human neurotensin receptor NTR1; P30989; NTR1-U2OS beta-arrestin-GFP spot imaging, agonist mode; activation, % at 20 µM; hit rate 0.17% among 330,000; AID 493036;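 active means activation at or above 40% of the spot to cytoplasm intensity ratio, with at least 20 cells analyzed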;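 further: 0% = DMSO without peptide and 100% = 100 nM NTR1 peptide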
Target sequence (P30989 whole entry, looked up): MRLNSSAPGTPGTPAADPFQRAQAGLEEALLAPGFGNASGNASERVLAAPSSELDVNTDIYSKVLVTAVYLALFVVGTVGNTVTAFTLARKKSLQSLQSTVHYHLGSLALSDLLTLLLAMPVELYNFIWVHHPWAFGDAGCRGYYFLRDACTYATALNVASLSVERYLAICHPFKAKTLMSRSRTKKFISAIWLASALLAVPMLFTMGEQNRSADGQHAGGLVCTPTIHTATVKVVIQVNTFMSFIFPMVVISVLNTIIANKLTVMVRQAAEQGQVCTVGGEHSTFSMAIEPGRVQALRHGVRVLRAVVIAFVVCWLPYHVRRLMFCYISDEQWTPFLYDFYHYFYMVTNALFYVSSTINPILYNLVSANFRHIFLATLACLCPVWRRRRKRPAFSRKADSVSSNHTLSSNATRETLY
TMEM16A act: activators or potentiators of mouse TMEM16A chloride channel | Q8BHY3 | HEK293 TMEM16A/YFP-H148Q/I152L, iodide quench fluorescence; active compounds read low | B-score at 10 µM | hit rate 0.3% among 340,000 | AID 623877;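 active means fluorescence-ratio B-score plate-corrected deviation score at least 3 library SD below zero, with starting fluorescence score within 5 deviations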;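 further: channel opened by trigger with iodide after compound preincubation; score built on the fluorescence ratio of max minus min over baseline; more negative score means more quench and so TMEM16A activation or potentiation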
M1 ag parental: counter-screen for M1 agonists: effect in parental CHO-K1 cells. Fluo-8 calcium fluorescence; scaled to maximal ATP response, vehicle zero. activation, % at 3 µM. hit rate 0.48% among 360,000; in the data active means activation above about 15%;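 further: untransfected CHO-K1 host cells lacking M1 receptor as counterscreen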
CHO-K1 Ca PAM: M1 PAM counterscreen hit in parental CHO-K1 cells; activation, % at 3 µM; AID 602247; ATP EC20, Fluo-8 calcium fluorescence; 0% at ATP EC20, 100% at ATP max; hit rate 0.02% among 360,000;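 active means activation above the run cutoff, the mean activation of all test compounds plus 3 SD, cut at about 40% in these data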;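 further: peak over basal fluorescence ratio in a 140 s read after ATP addition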
CHO-K1 Ca antag: nonselective inhibitor or artifact in parental CHO-K1 cells | ATP-induced calcium, Fluo-8 fluorescence | inhibition, % at 3 µM | hit rate 0.6% among 360,000;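 active means inhibition above a per-plate cutoff, the plate's mean sample inhibition plus 3 SD, cut at about 24% in these data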;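 further: 0% = DMSO plus EC80 ATP and 100% = DMSO alone without ATP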
TMEM16A reconf: re-confirmation of mouse TMEM16A chloride channel inhibitors; shares compounds with ANO1 block; HEK293 TMEM16A/YFP-H148Q, iodide quench fluorescence; ionomycin added to raise cell calcium; inhibition, % at 10 µM; hit rate 39% among 2,300; AID 652189;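 active means mean duplicate percent inhibition, scaled so buffer wells are 0 and the reference blocker 100, over three buffer SD above buffer mean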
TMEM16A Ca cntr: calcium mobilization counter-screen hit for TMEM16A inhibitor series; AID 652231; TMEM16A/YFP HEK293, Fluo4 calcium mobilization; calcium response (% of ionomycin), % at 10 µM; hit rate 2% among 2,300; shares compounds with ANO1 block;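 active means duplicate-averaged calcium signal over 20% of the ionomycin maximum, relative to buffer baseline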;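 further: each well's signal is peak minus trough fluorescence divided by its pre-addition baseline; 0% = buffer wells and 100% = ionomycin wells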
YFP-HEK293 quench: parental YFP-HEK293 iodide quench counter-screen activity; shares compounds with ANO1 block; ionomycin; YFP ratio F(max-min)/F0 at 10 µM; 2,300 tested, under 10 active;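 active means yellow fluorescent protein signal ratio exceeding the buffer control mean by over 5 SD of those controls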;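 further: ratio is mean of duplicate wells from kinetic YFP trace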
ClC-1 inh: blocks the rat ClC-1 voltage-dependent chloride channel; shares compounds with ANO1 block; CHO ClC-1-YFP, iodide influx fluorescence quench; iodide control reads 0, buffer control 100; ratio percent, % at 10 µM; 2,300 tested, under 10 active; AID 652236;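 active means duplicate-mean ratio percent above the mean of iodide-only control wells, which defines zero, plus 5 of their SD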;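 further: higher percent means stronger block of ClC-1 iodide influx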
Starred values were filed as active, the others as inactive; i = inactive; / = no result shown. This is a sample that favours compounds with a hit; in the whole collection about 2.2% have one here.

SMILES	ANO1 block	NTR1 agonist	TMEM16A act	M1 ag parental	CHO-K1 Ca PAM	CHO-K1 Ca antag	TMEM16A reconf	TMEM16A Ca cntr	YFP-HEK293 quench	ClC-1 inh
CC(C)C(c1nnnn1C1CCCCC1)N1CCN(c2ncccn2)CC1 (stereo not given)	100*	-1.8	i	-0.3	18.4	-9.1	i	i	-1.22	-14.0
CC(C)(C)c1csc(SCC(=O)Nc2ccc(Cl)cn2)n1	100*	0.1	i	0.7	10.0	-1.4	i	i	-1.22	-5.0
COc1cccc(OC)c1C(=O)OCc1c(-c2ccccc2)ncc2ccccc12	/	-0.6	i	-0.7	3.9	-12.2	/	/	/	/
Cc1cc(NC(C)c2ccccc2)n2ncc(-c3ccccc3)c2n1 (stereo not given)	100*	7.1	i	1.0	-15.6	0.1	i	i	-0.934	-6.5
O=C(c1cc(COc2cccc3cnccc23)on1)N1CCCC(CCCO)C1 (stereo not given)	25*	1.0	i	21.9*	-28.1	21.5	40.5%*	i	-1.25	-19.0
Cc1cc(Oc2ccccc2F)nc(NCc2ccccc2)n1	/	0.4	i	0.8	8.3	5.1	/	/	/	/
CCCCn1c(SCC(=O)N2CCCC2)nnc1-c1ccccc1	100*	-1.2	i	0.6	10.5	-8.5	i	i	-1.11	-11.0
C/C(CC1CC2=C(CC1(C)C)C(C)(C)CCC2)=N\NC(N)=S (stereo not given)	25*	16.1	i	0.9	-3.8	-2.4	i	25.5%*	-1.03	-5.0
COc1cc(N=Nc2ccccc2C(=O)O)ccc1O	i	1.8	i	0.6	-9.7	-8.7	/	/	/	/
O=c1cc(C(F)(F)F)[nH]c2ccc(C(F)(F)F)cc12	100*	0.4	i	13.7	-16.8	3.0	33.5%*	i	-0.948	-15.0
CCCn1c(CN(Cc2ccccc2)Cc2ccccc2)nc2c1c(=O)n(C)c(=O)n2C	100*	16.2	i	0.2	15.8	5.9	18.0%*	i	-0.867	-7.5
CC(C)n1nnnc1-c1cccc(Cl)c1	i	-0.2	i	0.8	3.3	-5.5	i	i	-1.16	-7.5
Cc1ccc(NC(=O)CC2=NC(=O)C(CC(=O)Nc3ccccc3F)S2)cc1 (stereo not given)	i	0.5	i	0.1	8.0	-10.2	i	i	-1.05	1.0
Cc1cc(C(=O)CSc2n[nH]c(-c3ccccc3F)n2)c(C)n1Cc1cccs1	100*	5.2	i	2.9	3.7	-2.3	i	i	-1.06	-4.5
COc1ccccc1CN=Cc1[nH]c2ccc(Br)c(Cl)c2c1O	i	-3.9	i	0.4	10.7	7.1	16.0%*	i	-0.895	-7.5
CCOC(=O)C1=C(C)N(c2ccc(OCC)cc2)C(=O)/C1=C\c1ccco1	i	8.8	i	0.2	22.0	-14.9	/	/	/	/
COc1ccccc1N(C)S(=O)(=O)c1ccc(C(=O)NCCCN2CCCC2=O)cc1	/	/	/	0.4	0.4	11.3	/	/	/	/
C=C(C)COc1ccc2c3c(c(=O)oc2c1OCC(=C)C)CCC3	100*	3.9	i	-0.1	0.0	-8.7	17.0%*	i	-1.04	-2.5
C=CCOC(=O)C1=C(C)NC(SCC)=C(C#N)C1c1ccc(Cl)cc1 (stereo not given)	100*	20.8	i	-0.2	16.9	-7.5	22.5%*	i	-1.25	-20.0
O=C(NC(=S)Nc1nc2c(s1)CCCC2)c1ccc(C(=O)c2ccccc2)cc1	i	4.6	i	-0.1	-3.3	-1.3	/	/	/	/
CCC(C)[C@H]1CNC(=O)C(=O)N1CC1CCCCC1 (stereo not given in full)	/	/	/	0.6	8.1	-14.6	/	/	/	/
N#C/C(=C\c1ccc(N2CCOCC2)o1)C(=O)NC1CCCCC1	i	-1.5	i	15.8*	12.1	0.1	i	i	-0.935	-19.0
COc1ccc(O)c(C(=O)c2coc(=N)c(C(=O)Nc3ccc(SC(F)F)cc3)c2)c1	i	1.0	i	16.8*	-4.8	9.2	i	i	-1.11	-57.5
Nc1cc(=O)[nH]c(SC/C=C/c2ccccc2)n1	i	2.0	i	3.4	-3.4	19.7	/	/	/	/
Cc1cc(O)c(C(C)C)cc1N=Cc1ccccc1[N+](=O)[O-]	/	/	i	0.4	26.2	-18.4	/	/	/	/
SMILES	ANO1 block	NTR1 agonist	TMEM16A act	M1 ag parental	CHO-K1 Ca PAM	CHO-K1 Ca antag	TMEM16A reconf	TMEM16A Ca cntr	YFP-HEK293 quench	ClC-1 inh
O=C(C(c1ccccc1)C(O)c1ccccc1)N1CCOCC1 (stereo not given)	/	/	i	-0.4	-2.0	-0.3	/	/	/	/
CC(C)c1ccccc1OCC(=O)NCC(c1cccs1)N1CCOCC1 (stereo not given)	100*	3.0	i	6.2	16.2	-3.4	33.5%*	i	-1.26	-3.0
O=C(NC(=S)NNC(=O)c1ccccc1O)c1ccccc1	i	-1.4	i	9.9	20.1	-14.6	/	/	/	/
Nc1ccc(CSc2ccc(Cl)cc2)c(Cl)c1	/	/	i	0.2	6.5	-13.6	/	/	/	/
COc1cc(C(=O)NCC(c2cccs2)N2CCc3ccccc32)cc(OC)c1OC (stereo not given)	i	0.2	i	0.7	8.2	-10.0	/	/	/	/
COc1ccc(NC(=O)C2(C)CCN2Cc2ccc(OC)c3ccccc23)cc1OC (stereo not given)	/	/	/	0.1	12.1	-12.1	/	/	/	/
COc1ccc(S(=O)(=O)N(C)C[C@H]2Oc3ncc(C#CC4(O)CCCC4)cc3C(=O)N([C@@H](C)CO)C[C@@H]2C)cc1	/	/	/	1.9	-2.8	-0.5	/	/	/	/
CCCc1cc(C(=O)Cc2ccc(C(=O)OCC)o2)c(O)cc1O	100*	-2.0	i	1.0	9.9	-6.0	66.5%*	i	-0.839	-1.0
Cc1ccc(Cn2ncc3c(N4CCN(c5ccc(C)cc5)CC4)ncnc32)cc1	100*	13.4	i	0.0	2.4	-16.5	23.5%*	i	-1.02	-10.0
O=C(Nc1c(Cl)cc2c(c1Cl)Cc1cc([N+](=O)[O-])ccc1-2)C(Cl)Cl	/	/	i	0.2	20.2	-9.6	/	/	/	/
COc1cccc(C(c2nnnn2C(C)(C)C)N2CCN(C/C=C/c3ccccc3)CC2)c1OC (stereo not given)	/	/	/	-0.1	-5.6	16.9	/	/	/	/
CCOC(=O)c1sc2nccc(N(C)C)c2c1N=CNOCc1ccccc1	i	9.4	i	0.5	-8.3	23.6	/	/	/	/
COc1ccc(S(=O)(=O)Nc2cccc(NC(C)=O)c2)cc1	25*	1.7	i	2.0	1.5	-12.9	i	i	-0.839	-3.0
